High-throughput results as filed in PubChem.
Compounds with a hit are over-represented: about 1.4% of the library has one in this group of screens.
TSHR antag – blocks TSH signaling through the human TSH receptor | P16473 | activity change, negative = inhibition, % at 11.5 µM | TSHR-expressing cells, TSH-stimulated cAMP HTRF, 2 h; hits give low values | actives 0.2% (n = 330,000) | AID 504810;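 active = activity change below a set negative limit, meaning inhibition stronger than a set level, cut at about -70% in these data; inconclusive = activity change between two set negative limits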; also: % is scaled to controls: 0 for no effect and ±100 for the full control effect
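TSHR-expressing cells, 200/well, pre-treated with compound, then stimulated with EC80 TSH (4nM final) for 2 hours at 37 deg C. cAMP measured by competitive HTRF: anti-cAMP cryptate antibody in lysis buffer plus cAMP-d2, read after 30 minutes at room temperature.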
BRCA1 expr up – BRCA1 expression activation; MCF7-BRCA1-FFLuc reporter, luminescence, 48 h; response scale: scaled: vehicle 0%, 10 µM genistein 100%; Potency, µM (titrated, usually from 46.1 µM), for the others: top-dose activation, most hits filed as activators; actives 1.1% (n = 380,000); AID 624202; also: potency is read from the fitted curve at half-maximal effect; nearly all actives have a fitted effect of over 80% in size
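Reporter cells (MCF7, BRCA1 promoter-firefly luciferase) received library compounds across a concentration series for 48 h. End-point luminescence was measured and concentration-effect curves derived after normalization.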
p53 reactivation – restores transcriptional activity of mutant p53 | H1299 p53-A138V BP100-luciferase reporter, luminescence, 24 h | actives 0.063% (n = 320,000) | Potency, µM (doses to about 92.2 µM), without a hit: at the top dose activity change, positive = activation, most hits filed as activators; also: potency is read from the fitted curve at half-maximal effect; % of control where 0% means no effect; nearly all actives have a fitted effect of over 45% in size
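p53-null H1299 cells stably carrying temperature-sensitive p53-A138V and a BP100-luciferase reporter were pinned with compounds (4-point, 1:5 series) and held 24 hrs at 37 deg C. Luminescence was read 10 min after detection reagent.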
N370S GC – inhibitors or activators of N370S glucocerebrosidase for Gaucher disease. Potency, µM (series often up to 59.4 µM), without a hit: top-dose activity change, negative = inhibition, most hits filed as inhibitors. N370S GC spleen homogenate, 4MU-glucoside fluorescence. AID 2101. P04062. actives 0.092% (n = 330,000);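 also: potency is read from the fitted curve at half-maximal effect; 0% = full enzyme activity and -100% = no enzyme basal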
TCR activator – activates T cell receptor signaling. 330,000 tested, under 10 active. Potency, µM (titrated, usually from 9.22 µM), for the others: at the top dose activation of IL-2 secretion, most hits filed as activators. AID 504894. primary human leukocytes, anti-CD3, IL-2 HTRF, 48 h; also: % of control where 0% means no effect
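Using a-CD3 beads without co-stimulation, primary human leukocytes were exposed to compounds for 48 hr. An HTRF IL-2 kit measured the cytokine, with europium-to-d2 energy transfer producing emission at 665nm upon 320nm excitation.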
GLS inh – blocks human kidney-isoform glutaminase activity. GLS enzymatic activity, qHTS titration. Potency, µM (doses to about 45.5 µM), for inactives: at the highest dose activity change, negative = inhibition, actives largely listed as inhibitors. actives 0.21% (n = 410,000). AID 624170; also: potency is read from the fitted curve at half-maximal effect; % is scaled to controls: 0 for no effect and ±100 for the full control effect
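Enzyme dispensed in phosphate buffer (45 mM, pH 8.2, 0.02% Tween-20), compounds pinned in, then 1 mM L-glutamine solution and the glutamate oxidase–HRP–Amplex Red mix added; fluorescence read immediately and again after 30 min at room temperature.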
* marks the source's active call; other numbers are inactive results; ? = inconclusive; · = no result given; [ ] = another dose, or the depositor's remark. Unless noted, calls follow the shape of the dose curve; as a rule, active = well fitted curve in the direction sought with a large enough effect; inconclusive = small, poorly fitted or top-dose-only effect, or another doubt; inactive = no such curve, though single readings can be large; an effect the other way counts as inactive or inconclusive.

SMILES	TSHR antag	BRCA1 expr up	p53 reactivation	N370S GC	TCR activator	GLS inh
Cn1c(SCc2ccccc2)nnc1-c1cccs1	0	?	17%	11%	3%	0%
COc1cc(OC)c(/C=C/c2ccc3ccccc3[n+]2C)c(OC)c1	·	-70%	·	·	·	·
COC(=O)c1c(C)sc(-c2c(-c3ccc(F)cc3)[nH]c3[nH]c(=O)[nH]c(=O)c23)c1O	·	·	·	·	·	12%
O=C(C[n+]1ccccc1Br)c1ccc(F)cc1	·	30%	·	·	·	·
CCCc1cc(C(=O)N/N=C/c2cccn2C)cs1	-11	7.9µM*	-17%	13%	·	-15%
CCc1ccc(-c2csc(-c3c[nH]c4ccccc34)n2)cc1	9	4%	20µM*	8%	-4%[46.1 µM]	1%
CCOC(=O)C1=C(c2ccccc2)Nc2ncnn2C1c1ccc(C(=O)O)cc1 (stereo not drawn)	4	-5%	1%	-16%	-5%	-3%
Cc1cccc(NC(=O)CSc2nnc(-c3ccccc3C)o2)c1	-6	13µM*	?	4%	-5%	-2%
Cc1cnc(C(=O)OCC(=O)Nc2ccc(OCc3ccccc3)cc2)cn1	-6	10µM*	?	·	3%	-9%
Cc1cccc(C)c1N/C=C/c1onc(C)c1[N+](=O)[O-]	·	-1%	·	6%	9%	12%
COc1cccc(NC(=O)C2CCN(S(=O)(=O)c3c(C)noc3/C=C/c3cccs3)CC2)c1	·	·	·	·	·	2%
Nc1c(C(=O)Nc2ccccc2)sc2nc(-c3cccnc3)ccc12	8	·	2%	-15%	·	·
C(=N\N(c1ccccc1)c1ccccc1)/c1ccc2c(c1)OCO2	-9	-2%	0%	?	5%	11%
Brc1ccccc1-n1nnc(-c2nccs2)n1	-1	4.5µM*	9%	0%	-2%	2%
C/C(NC(=O)c1ccccc1)=C1/C(=O)CC2C1C2(C)C (stereo not drawn)	-13	11µM*	?	21%[2.35 µM]	-5%	-3%
Cn1cccc1C(=O)C(=O)Nc1ccccc1	-18	7.1µM*	3%	5%	-1%	12%
O=C(Cc1ccc(Cl)cc1)Nc1cc(Cl)ccn1	·	7.1µM*	·	·	-1%	-2%
COc1cc2nc(N3CCOCC3)nc(NC3CCN(Cc4ccccc4)CC3)c2cc1OC	·	-6%	·	·	·	·
COc1ccc(-c2coc3cc(O)ccc3c2=O)cc1OC	0	?	?	16%	-11%	?
CCOc1cc(C2c3c(-c4cc(C)ccc4O)n[nH]c3C(=O)N2CCCOC(C)C)ccc1O (stereo not drawn)	·	·	·	·	·	0%
CC(C)(C)OC(=O)NCCc1nnc(S(=O)(=O)Cc2ccc(Cl)cc2Cl)o1	-78*	-107%	-30%	2%	2%	1%
COc1ccccc1N1C(=O)CC(N(O)c2ccccc2)C1=O (stereo not drawn)	-3	-6%	1%	-2%	1%	1.3µM*
Cc1cc(C(=O)COC(=O)c2ccc(O)cc2)c(C)n1Cc1ccco1	-1	2.8µM*	?	0%	-2%[46.1 µM]	-6%
Cc1ccc(/C(O)=C/c2nc3ccccc3oc2=O)cc1	-9	-20%	23%	2%	1%	-4%
CC(C)CCNC(=O)c1ccc2c(c1)ncn2C1CCCC1	-8	7.1µM*	24%	9%	-4%	0%
Cc1cc(/C=C2\C=Cc3ccccc32)cc(C)c1N	·	34%	·	·	·	·
O=C(N/N=C/c1ccccc1F)NC12CC3CC(CC(C3)C1)C2	2	5µM*	?	?	5%	1%
NC(=O)c1ccc(N2CCN(c3ccccc3O)CC2)c([N+](=O)[O-])c1	-8	-14%	-5%	-5%	0%	11µM*
Cc1cc(Cl)nc2nc(Cl)ccc12	·	0%	·	·	·	·
